# Results taken from PubChem BioAssay AID1985 (Southern Research Specialized Biocontainment Screening …, 2009).
# Hit rate of the full screen: of about 2,300 compounds, about 1,000 (43%) were called active. How the calls were made is not given here. The set was probably picked from earlier hits. Some of the results follow. Entries with a potency or affinity are not part of this list.
# Assay: PhoP regulon inhibitor project modified counter assay, GFP fluorescence readout, dose response (AID 1985)
# Conditions: S. Typhi, 4 h; series mostly up to 150 µM; inhibition: at the top concentration
row,SMILES,inhibition
1,N=c1c(C(=O)NCC2CCCO2)cc2c(=O)n3ccccc3nc2n1Cc1ccc(Cl)cc1 (centres undefined),9.7% (inactive)
2,CCOc1ccc(NC(=O)CN(C)S(=O)(=O)c2cccs2)cc1,15.2% (inactive)
3,Cc1ncc(CC(=O)n2cc(C(=O)c3cc(F)ccc3O)cn2)s1,38.7% (inactive)
4,CN(C)C(=O)CC12CC3CC(C1)CC(CC(=O)N(C)C)(C3)C2,-17.9% (inactive)
5,Nc1cc2c3c(cccc3c1)C(=O)N(CCN1CCCC1)C2=O,35% (inactive)
6,CC[C@H](C)[C@@H](CN[C@H](C)CNC)NCCC(c1ccccc1)c1ccccc1,26.2% (inactive)
7,O=C(Cn1c(=O)oc2ccccc21)N1CCN(c2ccc(N3CCOCC3)nn2)CC1,0.93% (inactive)
8,CCn1c(O)c(N=NC(=O)CNC(=O)/C=C/c2ccco2)c2ccccc21,1.49% (inactive)
9,Cc1c(CCN)ccc2c1[nH]c1ccccc12,26.4% (inactive)
10,Cc1c(C=O)c2ccccn2c1C(=O)c1ccccc1,21.6% (inactive)
11,O=C(N/N=C/c1c(Cl)nc2ccccn2c1=O)c1cccnc1,-34.3% (inactive)
12,Oc1ccc(-c2nc3ncccn3c2Nc2ccc3c(c2)OCCO3)cc1,15.1% (inactive)
13,CC(C)CC(c1nnnn1Cc1ccco1)N1CCN(c2cccc(Cl)c2)CC1 (centres undefined),17.4% (inactive)
14,COc1cccc(C2=NO[C@@H]3C(=O)N(Cc4ccccc4)C(=O)[C@H]23)c1OC,6.49% (inactive)
15,CCOC(=O)/C=C1/N(C)c2ccccc2C1(C)C,-30.2% (inactive)
16,CC(Oc1ccc(/C=N/NC(=O)Cc2cccc3ccccc23)cc1)C(=O)O (centres undefined),0.72% (inactive)
17,COc1ccc(/C=N/NC2=NCCCCC2)c(OC)c1,20.2% (inactive)
18,Cc1ccc(N/N=C/c2ccncc2)cc1,-6.54% (inactive)
19,Cc1cc(N/N=C/c2ccc(F)cc2)nc(NCc2ccccc2)n1,17.8% (inactive)
20,COc1ccc(/C=N/Nc2cc(C)nc3ccccc23)cc1,-40.8% (inactive)
21,CCOC(=O)c1c(C)sc2c1N(C(C)=O)c1cc(Cl)ccc1S2,-3.33% (inactive)
22,CCCC1(c2ccccc2)NC(=O)N(CC(=O)Nc2ccccc2C(F)(F)F)C1=O (centres undefined),27.4% (inactive)
23,O=C1C2C3C=CC(CC3)C2C(=O)N1/N=C/c1ccc(O)cc1 (centres undefined),-1.35% (inactive)

row,SMILES,inhibition
1,Cn1c(-c2ccc(CN3CCCCC3)o2)nc2ccccc21,-0.13% (inactive)
2,CCN(CC)CCn1c(NCc2cc(OC)ccc2OC)nc2ccccc21,-0.33% (inactive)
3,CCN(CC)S(=O)(=O)c1ccc(/C(O)=C(\C#N)c2nc3ccccc3n2C)cc1,-25.9% (inactive)
4,COc1ccc(CNc2nc3ccccc3n2C)c(O)c1,16.9% (inactive)
5,Cc1cccc(NS(=O)(=O)c2ccc3c(c2)OCCO3)c1,1.22% (inactive)
6,CC1(C)N=C(N)NC(Nc2cccc(Br)c2)=N1,-11.3% (inactive)
7,CCN(CC)CC#CC(C)OCOCC#CCOC (centres undefined),-5.3% (inactive)
8,CNc1ccc(SC#N)cc1,30.1% (inactive)
9,O=C(CCn1cccc1)Nc1ccc(OC(F)(F)F)cc1,-1.93% (inactive)
10,NC1=NC2(CCCCC2)n2c(nc3ccccc32)N1,-8.01% (inactive)
11,COc1ccc(NC2=Nc3ccccc3CC2)cc1,11.2% (inactive)
12,Cc1ccc(C(=O)NCC(=O)NCCc2ccc(S(N)(=O)=O)cc2)s1,10.8% (inactive)
13,CCN1C(=O)N/C(=C/c2cc(C)n(Cc3ccccc3)c2C)C1=O,30.9% (inactive)
14,N=c1ccccn1CC(O)COc1ccccc1 (centres undefined),-17.7% (inactive)
15,Cc1c(Cl)cccc1NC(=O)C1CCN(S(C)(=O)=O)CC1,-19.9% (inactive)
16,Cc1ccc(N(C(=O)c2sc(C)nc2C)C(C(=O)NCc2ccco2)c2ccccc2)cc1 (centres undefined),-2.74% (inactive)
17,Fc1cccc(Cl)c1CSc1ccc(-c2ccco2)nn1,-8.68% (inactive)
18,COc1ccccc1NC(=O)Cn1c(=O)n(CCc2c[nH]c3ccccc23)c(=O)c2cccnc21,2.09% (inactive)
19,Cc1cccc(OCC(=O)Nc2nonc2NC(=O)COc2cccc(C)c2)c1,18.1% (inactive)
20,CC(=O)Nc1ccc(NC(=O)CSc2ccc(-c3ccco3)nn2)cc1,-9.15% (inactive)
21,Cc1ccc(C)c(NC(=O)CSc2nnc([C@@H](N)Cc3c[nH]c4ccccc34)o2)c1,22.6% (inactive)
22,CC(C)CC(=O)N1CCN(C(=O)CCC2CCCC2)CC1,1.22% (inactive)
23,CC(C)c1ccc(C2C(C#N)=C(N)Oc3c2oc(CO)cc3=O)cc1 (centres undefined),32.6% (inactive)

row,SMILES,inhibition
1,CNS(=O)(=O)c1cc(OC)ccc1OC,-17.8% (inactive)
2,C#CC[N+]1(CC#Cc2ccc(C#CC[N+]3(CC#C)CCOCC3)cc2)CCOCC1,36% (inactive)
3,Nc1c(-c2ccccc2)sc2ccc3ccccc3[n+]12,-6.95% (inactive)
4,CCc1ccc(Nc2n[n+](-c3ccccc3)c(-c3c(Cl)cccc3Cl)s2)cc1,22.9% (inactive)
5,C(=N\Nc1nc2ccccc2[nH]1)/c1ccc2ncccc2c1,22.9% (inactive)
6,COC(=O)CC1C(=O)NCCN1C(=O)CSc1nc2ccc([N+](=O)[O-])cc2s1 (centres undefined),-5.58% (inactive)
7,O=C(O)COc1ccc(/C=C/c2nc3ccc([N+](=O)[O-])cc3s2)cc1,24.7% (inactive)
8,O=C(N/N=C/c1cccnc1)c1ccc([N+](=O)[O-])cc1Cl,20.2% (inactive)
9,Cc1cccc(NC(=O)c2ccccc2Br)n1,7.12% (inactive)
10,Cc1cc(=O)n2nc(N3CCCC(C(=O)NC4CCCCC4C)C3)sc2n1 (centres undefined),-11% (inactive)
11,COC(=O)c1ccc(Cn2cnc3ccccc3c2=O)cc1,-24.3% (inactive)
12,N#CCCn1c2ccccc2c2nc3ccccc3nc21,-14.3% (inactive)
13,CCCCn1c(NS(=O)(=O)c2ccc(C)cc2)c(S(=O)(=O)c2ccccc2)c2nc3ccccc3nc21,16.6% (inactive)
14,CCCCn1c(NCc2ccccc2NS(=O)(=O)c2ccc(C)cc2)nc2ccccc21,0.61% (inactive)
15,O=S(=O)(Nc1c(S(=O)(=O)c2ccccc2)c2nc3ccccc3nc2n1C1CCCCC1)c1ccccc1,10.3% (inactive)
16,CCOC(=O)CSc1nc(-c2ccccc2)nc2ccccc12,-13.8% (inactive)
17,Cc1cccc(S(=O)(=O)c2c(N)n(/N=C/c3ccccc3)c3nc4ccccc4nc23)c1,-12% (inactive)
18,CCC(=O)N(Cc1cc2cc(OC)ccc2[nH]c1=O)c1ccc(C)cc1C,-1.85% (inactive)
19,O=C(CCS(=O)(=O)c1ccccc1)Nc1ccc2c(c1)C(=O)NC2=O,-8.55% (inactive)
20,Cc1ccc2nsnc2c1S(=O)(=O)NCc1ccc2c(c1)OCO2,-19.2% (inactive)
21,c1cncc(CSc2ccc(-c3cccs3)nn2)c1,21.3% (inactive)
22,c1ccc2c(c1)CCN(c1nc3ccccc3n3cnnc13)C2,-0.2% (inactive)
23,COc1ccc2c(c1OC)C(=O)N(c1ccc(C)cc1)C2=O,-3.73% (inactive)

row,SMILES,inhibition
1,Cc1cc(C(F)F)n2nc(C(=O)Nc3cc(C)on3)nc2n1,-28.2% (inactive)
2,Cc1[nH]nc2c1C(C1CC=CCC1)C(C#N)=C(N)O2 (centres undefined),-24.6% (inactive)
3,COc1ccc(-n2c3c(cc(C(=O)Nc4cccc(C)n4)c2=O)C(=O)CC(C)(C)C3)cc1,8.22% (inactive)
4,CC1(C)CC(=O)C2=C(C1)N(c1ccc(F)cc1)C(=O)CC2c1ccsc1 (centres undefined),-3.27% (inactive)
5,CCc1ccc(NC2=NCCCS2)cc1,33.4% (inactive)
6,CCCCN(C)C(=O)c1ccc(S(=O)(=O)N2CCOCC2)cc1,-15% (inactive)
7,CSc1ccc(NC(=O)C(C)N2CCN(C)CC2)cc1 (centres undefined),20.9% (inactive)
8,CCCCC(=O)Nc1ccc2c(c1)C(=O)NC2=O,3.13% (inactive)
9,Cc1cc(C)c2c(=O)[nH]c(SCC(=O)N3CCCCC3)nc2n1,12.4% (inactive)
10,CC(C)c1c(O)nc(SCC(=O)N2CCOCC2)[nH]c1=O,15.7% (inactive)
11,Nc1nc(SCC(=O)Nc2ccc3c(c2)CCC3)n[nH]1,24.4% (inactive)
12,CCCC1(c2ccccc2)NC(=O)N(CC(=O)Nc2cc(S(=O)(=O)N3CCOCC3)ccc2Cl)C1=O (centres undefined),-10.2% (inactive)
13,CN1Cc2ccccc2N(CC(=O)NCc2ccccc2)C1=O,17.8% (inactive)
14,O=C(CC1(O)C(=O)Nc2ccc(Br)cc21)c1ccc2c(c1)OCO2 (centres undefined),-18.1% (inactive)
15,CCOC(=O)CNC(=O)Cn1c(C)cc2ccccc2c1=O,-9.62% (inactive)
16,CCn1c(=N)n(CC(=O)c2ccc(OC)cc2)c2ccccc21,26% (inactive)
17,O=C(CN(Cc1ccco1)C(=O)CNS(=O)(=O)c1ccc(Cl)cc1)NCc1ccc(F)cc1,-0.77% (inactive)
18,CS(=O)(=O)N(CCc1ccccc1)CC(=O)Nc1ccc2c(c1)OCO2,-15.3% (inactive)
19,CCN1CCN(CC(=O)Nc2ccc(C)c(Br)c2)CC1,10.2% (inactive)
20,CCN(CC)CCn1nc(C)nc1-c1ccccc1O,27.2% (inactive)
21,CCc1nc(SCC(=O)Nc2ccc(N(C)C)cc2)c2ccccc2n1,-3.05% (inactive)
22,C/C(=N\Nc1ccc(C)c(Cl)c1)c1cccnc1,-11.4% (inactive)
23,Nc1nc(N2CCN(c3ccccn3)CC2)nc2ccccc12,1.19% (inactive)

row,SMILES,inhibition
1,c1ccc2oc(-c3ccc(Nc4nc(N5CCCCC5)nc(N5CCOCC5)n4)cc3)nc2c1,-13.3% (inactive)
2,Cc1ccc(NC2=NCCCS2)cc1Cl,38% (inactive)
3,Clc1ccc(Nc2nc(C3CC3)cs2)cc1,12% (inactive)
4,O=C(CN1C2=NCCN2c2ccccc21)c1ccc2c(c1)OCO2,9.44% (inactive)
5,CN(C)C(/C=C/Nc1ccc(F)cc1F)=C(C#N)C#N,-10.3% (inactive)
6,CCOc1ccc(NC(=O)CN(C)C(=O)c2ccccc2CCc2ccccc2)cc1OCC,-32.9% (inactive)
7,CC(C)CC(=O)Nc1ccc(-c2cn3cccnc3n2)cc1,14.1% (inactive)
8,CCOc1ccc(NC(N)=O)cc1,15.4% (inactive)
9,CCOc1ccc(-c2nc(N)ncc2-c2ccccc2)c(O)c1,18.8% (inactive)
10,Cc1ccc(Cn2c(=N)c(C(=O)NCc3ccco3)cc3c(=O)n4ccccc4nc32)cc1,16.6% (inactive)
11,CCn1cnc2cc(NCc3ccc(Br)cc3)ccc21,15.8% (inactive)
12,NC(=O)CN1N=C(c2cc(Cl)sc2Cl)CSC1=O,4.36% (inactive)
13,CN1C(=O)c2ccc(NC(=O)C3CCCCC3)cc2C1=O,-8.71% (inactive)
14,COc1ccc(C(=O)Nc2cc3c(cc2OC)CCCC3)cc1Br,-5.35% (inactive)
15,CCCCN(CCCC)CCNC(=O)CSCc1ccc(C)cc1,-17.4% (inactive)
16,COCc1[nH]nc2c1C(c1ccc(OC)cc1)C(C#N)=C(N)O2 (centres undefined),-3.75% (inactive)
17,COc1ccccc1NC(=O)Cn1cnc2c(nnn2-c2ccc(C)cc2)c1=O,-10.9% (inactive)
18,COc1cccc(/C=N/NC(=O)CNC(=O)CCc2ccccc2)c1O,24.4% (inactive)
19,CCCCn1cnc2cc(NCc3cccc(OC)c3O)ccc21,28.6% (inactive)
20,COc1cccc(/C=N/NC(=O)CO/N=C(\C)c2cccs2)c1OC,34.1% (inactive)
21,Cc1ccc(C)c2[nH]c(=O)c(CN(Cc3cccnc3)C(=S)NCc3ccco3)cc12,-16.5% (inactive)
22,C=CCn1c(NC(C)c2cc(Cl)ccc2O)nc2ccccc21 (centres undefined),-14.7% (inactive)
